For experiment [1], the system named is Staphylococcus aureus. The note with it: Concentration 32 ug.mL-1;; ASSAY_TEST Inhibition of Bacterial Growth; detection method Absorption (OD600); MEDIA CAMHB; plate type 384well; NBS; CORNING #3640; time 18 hr.
For experiment [2], the system named is Escherichia coli. To be noted: Concentration 32 ug.mL-1;; ASSAY_TEST Inhibition of Bacterial Growth; detection method Absorption (OD600); MEDIA CAMHB; plate type 384well; NBS; CORNING #3640; time 18 hr.

Potency and affinity values are given separately.

On to `CCOC(=O)c1ccc(NC(=O)Cn2nc3c4cc(-c5ccc(C)c(C)c5)nn4ccn3c2=O)cc1`, for which the Inhibition (usually the drop in the measured response relative to a control, in per cent) in experiment [1] is reported as 3.76%; in experiment [2], -8.53%.

Turning to `CCc1ccc(N(Cc2ccccc2)S(=O)(=O)c2cccn3cnnc23)cc1`, the Inhibition in experiment [1] is reported as 5.64%; in experiment [2], -1.12%.

As to `Cc1ccc(Cl)cc1N1CCN(C(=O)CCc2nnc3c4cc(-c5ccccc5)nn4ccn23)CC1`, the Inhibition in experiment [1] is reported as 1.17%; in experiment [2], -6.03%.

On to `Cc1cc2nn(CC(=O)NCc3ccc4c(c3)OCO4)c(=O)n2c(Nc2ccccc2C)n1`, for which the results for the Inhibition in experiment [1] and in experiment [2] were 0.76% and -4.19%, respectively.

As for `CC1CC(C)CN(c2nccn3c(=O)n(CC(=O)NCc4ccccc4Cl)nc23)C1` (stereo not given), the Inhibition in experiment [1] is on record as 3.32%; in experiment [2], 2.48%.

The record behind these values is ChEMBL document CHEMBL4513146, “CO-ADD screening of Karazin Kharkiv National University (Ukraine) compounds”.
